PubChem BioAssay AID2629 (Broad Institute, 2010)
“And” between values parts separate entries of the source, which are not always exact repeats. Equal entries are not always repeated. The campaign covered roughly 320,000 compounds. About 1,900 (0.59%) were called active. The sample holds actives, similar compounds and a random draw of the others, so the mix is not that of the screen. Rule as the data show it: active = inhibition mostly above about 10% (no sharp cut-off); inactive = mostly below about 6.7%.

biological target: Protein LANA1 (Human herpesvirus 8 type P (isolate GK18)) (UniProt Q9QR71); test: blockers of LANA interaction with H2A/H2B – biochemical, FP readout, HTS, primary screen (AID 2629); details: cell-free LANA-H2A/H2B peptide, fluorescence polarization, active compounds read high, concentration not given here
Sequence (Q9QR71 whole entry, looked up): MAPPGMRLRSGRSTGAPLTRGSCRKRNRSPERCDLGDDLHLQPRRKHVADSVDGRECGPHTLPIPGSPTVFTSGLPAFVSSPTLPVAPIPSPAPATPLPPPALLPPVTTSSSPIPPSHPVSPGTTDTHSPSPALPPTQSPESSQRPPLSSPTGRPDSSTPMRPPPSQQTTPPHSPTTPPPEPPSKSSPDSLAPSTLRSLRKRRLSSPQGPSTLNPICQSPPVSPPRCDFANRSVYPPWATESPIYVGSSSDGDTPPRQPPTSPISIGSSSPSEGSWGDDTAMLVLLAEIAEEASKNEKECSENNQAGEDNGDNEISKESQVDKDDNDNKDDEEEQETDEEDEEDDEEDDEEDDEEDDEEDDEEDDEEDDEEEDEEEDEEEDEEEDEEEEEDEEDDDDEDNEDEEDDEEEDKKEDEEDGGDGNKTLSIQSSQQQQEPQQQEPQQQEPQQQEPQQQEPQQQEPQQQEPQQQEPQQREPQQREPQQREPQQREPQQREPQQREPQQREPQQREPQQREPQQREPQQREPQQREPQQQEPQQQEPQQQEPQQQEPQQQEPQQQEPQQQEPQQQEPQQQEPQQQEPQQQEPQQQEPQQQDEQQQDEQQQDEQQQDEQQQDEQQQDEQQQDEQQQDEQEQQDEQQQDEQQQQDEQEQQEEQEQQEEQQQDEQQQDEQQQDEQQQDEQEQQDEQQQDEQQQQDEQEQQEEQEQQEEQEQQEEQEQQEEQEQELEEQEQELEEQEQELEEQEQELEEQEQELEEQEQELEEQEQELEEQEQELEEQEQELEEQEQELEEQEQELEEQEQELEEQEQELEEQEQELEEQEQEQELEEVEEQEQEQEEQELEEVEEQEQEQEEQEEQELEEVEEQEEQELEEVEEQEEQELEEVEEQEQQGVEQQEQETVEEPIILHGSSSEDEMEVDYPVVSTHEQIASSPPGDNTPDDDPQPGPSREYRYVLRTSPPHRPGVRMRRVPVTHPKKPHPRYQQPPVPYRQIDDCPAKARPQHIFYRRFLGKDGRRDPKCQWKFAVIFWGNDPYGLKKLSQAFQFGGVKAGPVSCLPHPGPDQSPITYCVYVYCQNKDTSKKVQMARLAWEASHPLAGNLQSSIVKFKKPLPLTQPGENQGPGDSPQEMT

inhibition, inactive:
COc1ccc(NC(=O)CC2C(=O)OCC3CCCCN32)cc1Cl (configuration not stated) 6.65%
COc1ccc(C2N=C(N)N=C(N)N2c2ccccc2)cc1OC (configuration not stated) -6.16%
O=C(O)Cc1csc(-c2cccc(Oc3ccccc3)c2)n1 -3.8% and 4.18%
CN(c1ccccc1)S(=O)(=O)c1ccc(Cl)c(C(=O)OCC(N)=O)c1 -3.79%
O=C(/C=C/Nc1ccccc1)c1cnc(-c2ccccc2)s1 0.792%
CCC(C)NC(=O)CSC1=Nc2ccccc2C2=NC(CCC(=O)NCc3ccco3)C(=O)N12 (configuration not stated) 4.12%
Cc1cc(NC(=O)CN2C(=O)NC(CC(C)C)C2=O)no1 (configuration not stated) -2.81%
Cc1cc(C)n(CCNC(=O)CC2C(=O)NCCN2Cc2ccc(C)o2)n1 (configuration not stated) 4.74%
CC(C(=O)N1CCc2ccccc21)N(C)CC(=O)Nc1ccc(F)cc1 (configuration not stated) 4.45%
CCCCN(C)CCCNC(=O)c1cc(-c2cccs2)nc2ccccc12 -1.81%
COC(=O)C1=C(C)NC2=C(C(=O)c3ccccc32)C1c1ccc(-c2ccc(C(=O)O)cc2)o1 (configuration not stated) 3.17%
COCCCN1C(=O)C(=O)/C(=C(/O)c2ccc3c(c2)CC(C)O3)C1c1cccnc1 (configuration not stated) -6.56% and -12.2%
COc1cc(CNCc2ccc(OC)c3ccccc23)cc(OC)c1OC -2.97%
FC(F)(F)c1nnc2c3ccccc3c(Cl)nn12 8.62%
Cc1cc(C)c(C)c(S(=O)(=O)Nc2cccnc2)c1C -0.825%
CCC(=O)N(C)C(c1ccccc1Cl)c1nnnn1-c1c(C)cccc1C (configuration not stated) -0.0342%
CC1(C)CCc2nc(SCc3ccccc3)c(C#N)cc2C1 -3.11%
CN(C)C(=O)c1nc2ccc(Cl)cn2c1CNCc1cccc(OC(F)(F)F)c1 1.63%
CC(C)Cn1c(N)c(C(=O)COC(=O)CN2C(=O)C3CC=CCC3C2=O)c(=O)n(C)c1=O (configuration not stated) -0.106%
Cc1nnc(NC2=NCCCCC2)o1 4.02%
CCOC(=O)c1nc(C)n(-c2ccc(Cl)cc2Cl)n1 -1.22%
Nc1c(-c2ccccc2)nnn1Cc1ccccc1 -2.36%
Cc1ccc2c(c1)N(C(=O)CCC(=O)NCc1cccnc1)CCO2 -4.82%
Cc1ccc(N(C(=O)Cc2cccs2)C2C=CS(=O)(=O)C2)cc1Cl (configuration not stated) 0.0691%
CC(CO)(CO)NC(=O)c1ccc(=O)[nH]n1 3.9%
CCOC(=O)N1CCN(CC(=O)Nc2ccc(F)cc2)CC1 -4.74%
CCN(CC(=O)NCc1cccs1)C(=O)/C=C/c1ccc(C)cc1 -0.65%
CC(C)Oc1ccc(C(=O)NC(C)(C)CO)cc1 2.55%
CCN(CCn1cccn1)Cc1nc(-c2ccc(C(=O)OC)cc2)no1 0.645%
Cc1ccc(S(=O)(=O)N2CCN(C(=O)c3ccccc3-c3nc4ccccc4s3)CC2)c(C)c1 5.83%
CCn1c(SCC(=O)NC2CCCC2)nnc1-c1ccoc1C -2.52%
COc1ccc([N+](=O)[O-])cc1N(CC(O)CN(CC(C)C)CC(C)C)S(=O)(=O)c1ccc(C)cc1 (configuration not stated) 1.46%
CCOC(=O)c1c(C)nc2c(c1C)c(=O)oc1ccccc12 1.54%
CCc1c(O)cc2n(c1=O)-c1ccccc1C2(C)C 5.7%
O=C(Nc1cccc(F)c1)NC1CCCCCCC1 0.578%
O=C(c1ccc2c(c1)OCO2)N1CCN(C(=O)c2ccco2)CC1 -0.585%
COc1ccc(C)cc1S(=O)(=O)N(CC(=O)Nc1cccc([N+](=O)[O-])c1)c1ccc(C)cc1 -2.08%
CC(C)=N/N=C1/NC(=O)C(Cc2ccccc2)S1 (configuration not stated) 0.219%
C=CC[C@@H](CC(=O)N[C@H](CO)Cc1ccccc1)C(=O)N[C@@H](COC(=O)[C@@H](CC=C)Cc1ccc(F)cc1)Cc1c[nH]c2ccccc12 -2.42%
O=C(/C=C/c1ccc(F)cc1)NC(=S)NNC(=O)c1cccnc1 1%
COC(=O)[C@@H](Cc1ccccc1)NC(=O)NCCc1ccccc1 -0.105%
COC(=O)[C@H](C(C)C)n1c(C)c(C(C)=O)c(C(C)=O)c1C -3.34%
Cc1ccc(C)c(NC(=O)COC(=O)Cn2c(C)csc2=O)c1 -0.0986%
CCOC(=O)C1(O)CC(C)=NN1C(=O)c1cccc(Br)c1 (configuration not stated) 1.92%
COc1ccc(OCC(=O)Nc2cc(C)c(Cl)cc2OC)c([N+](=O)[O-])c1 3%
Nc1ccn(CC(=O)N2CCN(c3ccccn3)CC2)c(=O)n1 0.94%
CC(=O)COc1ccc2c(-c3ccccc3)cc(=O)oc2c1 4.47%
CCOc1ccc(CC(=O)NCCS(=O)(=O)N2CCN(c3ccccc3)CC2)cc1 7.98%
O=C(CCc1nc2ccccc2c(=O)[nH]1)OCC(=O)c1cccc(Cl)c1 -2.71%
C[C@H](CO)N1C[C@H](C)[C@H](CN(C)C(=O)Nc2ccc(C(F)(F)F)cc2)Oc2c(NC(=O)c3ccncc3)cccc2C1=O 0.195%
COc1ccc(NC(=O)CSc2nc(SC)ns2)c(OC)c1 0.787%
CC1Cc2cc(/C(O)=C3\C(=O)C(=O)N(CCN4CCOCC4)C3c3ccccc3F)ccc2O1 (configuration not stated) -0.116%
O=C(CN1CCCCCC1)Nc1ccc(S(=O)(=O)N2CCCCC2)cc1 7.61%
O=C(Nc1ccccc1C(=O)N1CCCCCC1)c1ccccc1Cl -5%
COc1ccc(CCNC(=O)C2CCCN(Cc3nc(-c4cccc(Cl)c4)oc3C)C2)cc1OC (configuration not stated) 2.76%
CCOc1ncccc1C(=O)OCC(=O)NC1CC1 -3.51%
Cc1ccc(CN(C(=O)c2sc3ccccc3c2Cl)C2CCS(=O)(=O)C2)cc1 (configuration not stated) 2.69%
c1ccc2cc(CCCc3cc4ccccc4cn3)ncc2c1 2.17%
CCCCN(C(=O)c1ccc(S(=O)(=O)N2CCOCC2)cc1)C1CCS(=O)(=O)C1 (configuration not stated) 3.61%
CCN(CC)CCCNC(=S)N(CCO)Cc1cc2cc3c(cc2[nH]c1=O)OCO3 -0.647%
COC(=O)CNS(=O)(=O)c1ccc(Cc2ccc(S(=O)(=O)NCC(=O)OC)cc2)cc1 5.82%
CN(Cc1ccc(CNC[C@H]2O[C@@H](n3cnc4c(N)ncnc43)[C@H](O)[C@@H]2O)o1)S(C)(=O)=O 1.32%

inhibition, active:
COc1cc(NC(=O)COC(=O)CSc2ccc3ccccc3c2)c(C)cc1[N+](=O)[O-] 10.3%
COc1ccc(/C(C)=N/N2CCOCC2)c(O)c1 25.4%
N#CC1=C(SCc2ccccc2)NC(=O)C(C#N)C12CCCC2 (configuration not stated) 15%
CC(=O)c1nnn(-c2ccc(Cl)cc2C#N)c1C 10.1%
Oc1ccc2ccc3cccc[n+]3c2c1 94.4%
O=C(CSc1nc2ccccc2c(=O)n1CCCO)NC1CC1 635% [above what the read-out allows, likely interference]
COCCCNC(=S)N(CCN(C)C)Cc1cc2cc3c(cc2[nH]c1=O)OCCO3 9.12%
O=C(Nc1ccc(-c2cscn2)cc1)C1CCCN(Cc2ccc(CO)o2)C1 (configuration not stated) 21.8%
CC(=O)Nc1cccc(-c2nc3ccccc3s2)c1C 55.2%
Cc1nc(C)c2c(c1C(F)(F)F)-c1ccccc1C2(F)F 11.7%
COc1cccc(NC(=O)CN(C)C(=O)c2cc(C3CC3)nn2-c2ccccc2)c1 559% [above what the read-out allows, likely interference]
CC(=O)Nc1cccc(NC(=O)c2c(-c3ccccc3)noc2C)c1 18.3%
CN(C)S(=O)(=O)c1ccc(NC(=O)COC(=O)c2n[nH]c3ccccc23)cc1 15.3%
Cc1ccccc1CN1C(=O)c2ccccc2Sc2ccc(C(=O)NCCCN3CCOCC3)cc21 19.6%
O=C(CP(=O)(c1ccccc1)c1ccccc1)N1CCOCC1 14.6%
